Eight compounds from PubChem BioAssay (Tox21) can be followed below.

A short description of assay [1]: Caspase-3/7 induction in CHO-K1 cells by small molecules, qHTS cell viability counter screen (AID 1346979). Note: nearly all actives have a fitted effect of over 35% in size. Note: potency is the fitted concentration of half-maximal effect. An outline of the steps:
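Seeding: 1,500 CHO-K1 cells/well. Rest: 5hr, 37C. Treatment: compounds in DMSO, 16hr. Read: CellTiter-Fluor, 1hr, fluorescence.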
In general terms: In qHTS, concentration-response curves come from the screen itself.

Assay [2] can be described thus: Caspase-3/7 induction in CHO-K1 cells by small molecules, qHTS assay (AID 1346980). Note: nearly all actives have a fitted effect of over 15% in size. In outline:
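Luminescent Caspase-Glo 3/7 read (30min, room temperature) quantified apoptosis induction. Cells were wild-type CHO-K1, treated with compound for 17hr at 37 C and 5% CO2.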

Assay [3] in a line: Caspase-3/7 induction in HepG2 cells by small molecules, qHTS cell viability counter screen (AID 1346981). Note: nearly all actives have a fitted effect of over 30% in size. Note: potency is the fitted concentration of half-maximal effect. An outline of the steps: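 Treatment of HepG2 cells with DMSO-delivered compounds ran 16 hr at 37 C following a 5-hr pre-incubation of 2,000 cells/well. CellTiter-Fluor fluorescence, read after 1 hr, served as the viability measure in a qHTS format.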
The target of assay [4] is Nuclear receptor subfamily 1 group I member 2 (Homo sapiens) (UniProt O75469). The experiment in a line: Human pregnane X receptor (PXR) small molecule agonists, qHTS assay (AID 1346982). Note: nearly all actives have a fitted effect of over 35% in size. Note: potency is the fitted concentration of half-maximal effect. In outline: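 Stable HepG2 line reporting PXR-mediated CYP3A4 expression via luciferase. Treatment: 24 hr with compounds in DMSO at 37 C. Detection: ONE-Glo luminescence.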
Nuclear receptor subfamily 1 group I member 2 (Homo sapiens), sequence (O75469 whole entry, looked up): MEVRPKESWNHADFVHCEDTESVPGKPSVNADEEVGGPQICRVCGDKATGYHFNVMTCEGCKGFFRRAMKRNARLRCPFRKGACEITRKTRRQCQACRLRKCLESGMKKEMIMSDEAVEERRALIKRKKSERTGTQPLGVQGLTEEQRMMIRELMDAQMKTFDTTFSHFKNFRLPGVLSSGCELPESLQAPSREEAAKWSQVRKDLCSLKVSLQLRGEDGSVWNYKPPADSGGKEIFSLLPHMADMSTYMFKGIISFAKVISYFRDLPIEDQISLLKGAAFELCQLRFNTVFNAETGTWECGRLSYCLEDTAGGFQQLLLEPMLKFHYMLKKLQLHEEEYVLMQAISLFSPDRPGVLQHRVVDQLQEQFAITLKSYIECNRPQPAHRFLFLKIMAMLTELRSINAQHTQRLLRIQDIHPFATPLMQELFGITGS
Assay [5] has as its target Acetylcholinesterase (Homo sapiens) (UniProt P22303). The experiment in a line: Acetylcholinesterase (AChE) small molecule antagonists: colormetric cell-based qHTS assay (AID 1347395; calls by dose curve; note: nearly all actives have a fitted effect of over 30% in size; note: potency is the fitted concentration of half-maximal effect). An outline of the steps: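 Quantitative HTS in attached SH-SY5Y cells: 30 min compound exposure, then 90 min with acetylthiocholine and DTNB at 37 C; colour from thiocholine reports AChE activity.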

Assay [6] has the same target. The experiment in a line: Acetylcholinesterase (AChE) small molecule antagonists: enzyme-based qHTS assay (AID 1347397; calls by dose curve; note: nearly all actives have a fitted effect of over 55% in size; note: potency is the fitted concentration of half-maximal effect). The following applies: Potency: AChE enzyme activity inhibition. An outline of the steps:
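First, recombinant human AChE (50 mU/mL as dispensed) received test compound or DMSO. Second, plates stood 30 min at room temperature. Third, DTNB and acetylthiocholine were added, followed by 10 min at room temperature and colorimetric detection.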

The target is the same in assay [7]. The experiment in a line: Acetylcholinesterase (AChE) small molecule antagonists: enzyme-based qHTS assay with human liver microsomes (AID 1347399; calls by dose curve; note: nearly all actives have a fitted effect of over 60% in size). The following applies: Potency: qHTS inhibition. In outline:
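Recombinant human AChE (50 mU/mL in the enzyme mix) and human liver microsomes (0.25 mg/mL final) were preincubated with compound and NADPH (0.25 mg/mL final) for 30 min at 37 C. Acetylthiocholine/DTNB was then added; thiocholine was read colorimetrically after 10 min at room temperature.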

Assay [8] addresses Cytochrome P450 2D6 (Homo sapiens) (UniProt P10635). The experiment in a line: Cytochrome P450 Family 2 Subfamily D Member 6 (CYP2D6) small molecule antagonists: luciferase reporter qHTS assay (AID 1671196). Note: nearly all actives have a fitted effect of over 50% in size. Note: potency is the fitted concentration of half-maximal effect. An outline of the steps:
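Chemicals tested for interference with CYP2D6 activity; proluciferin substrate, NADPH regeneration, 1 h at room temperature, luminescent detection.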

The target of assay [9] is Cytochrome P450 2C19 (Homo sapiens) (UniProt P33261). The experiment in a line: Cytochrome P450 Family 2 Subfamily C Member 19 (CYP2C19) small molecule antagonists: luciferase reporter qHTS assay (AID 1671197). Note: nearly all actives have a fitted effect of over 65% in size. Note: potency is the fitted concentration of half-maximal effect. An outline of the steps:
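CYP2C19 P450-Glo, 1536-well qHTS. Cpd + enzyme/proluciferin substrate 10 min RT; + NADPH regen, 37C 1 h; stop with luciferin detection reagent, 20 min RT, luminescence (RLU). Pos ctrl ketoconazole.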
In general terms: Reporter assays use an easily measured gene product as a stand-in for the process of interest.

In assay [10] the target is Cytochrome P450 2C9 (Homo sapiens) (UniProt P11712). The experiment in a line: Cytochrome P450 Family 2 Subfamily C Member 9 (CYP2C9) small molecule antagonists: luciferase reporter qHTS assay (AID 1671198). Note: nearly all actives have a fitted effect of over 50% in size. Note: potency is the fitted concentration of half-maximal effect. An outline of the steps: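 Enzyme-substrate mix preincubated with compound 10 min at room temperature; reaction started with NADPH regeneration solution, 1 h 37C. Luminescent luciferin product read after 20 min detection reagent.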
Cytochrome P450 2C9 (Homo sapiens), sequence (P11712 whole entry, looked up): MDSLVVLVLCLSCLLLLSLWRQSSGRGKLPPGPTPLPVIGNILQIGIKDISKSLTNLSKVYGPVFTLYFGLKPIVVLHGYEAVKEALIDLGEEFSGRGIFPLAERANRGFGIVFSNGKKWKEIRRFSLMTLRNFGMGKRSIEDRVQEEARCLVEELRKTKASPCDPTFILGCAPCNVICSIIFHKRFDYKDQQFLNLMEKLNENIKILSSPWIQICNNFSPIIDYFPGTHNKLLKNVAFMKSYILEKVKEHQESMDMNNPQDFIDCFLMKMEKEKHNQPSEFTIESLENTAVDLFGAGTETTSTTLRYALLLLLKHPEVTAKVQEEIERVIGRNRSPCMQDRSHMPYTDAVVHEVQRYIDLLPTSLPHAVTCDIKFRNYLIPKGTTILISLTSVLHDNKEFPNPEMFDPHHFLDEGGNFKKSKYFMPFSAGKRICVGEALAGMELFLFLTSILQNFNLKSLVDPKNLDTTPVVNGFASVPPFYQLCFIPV

Assay [11] deals with Cytochrome P450 1A2 (Homo sapiens) (UniProt P05177). The experiment in a line: Cytochrome P450 Family 1 Subfamily A Member 2 (CYP1A2) small molecule antagonists: luciferase reporter qHTS assay (AID 1671199). Note: nearly all actives have a fitted effect of over 50% in size. Note: potency is the fitted concentration of half-maximal effect. An outline of the steps:
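Read-out is luminescence from luciferin detection reagent (20 min) proportional to CYP1A2 activity; compounds in DMSO preincubated 10 min with enzyme and proluciferin substrate, then NADPH regeneration solution, 1 h, room temperature.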

Assay [12] deals with Voltage-gated inwardly rectifying potassium channel KCNH2 (Homo sapiens) (UniProt Q12809). The experiment in a line: Human Ether-a-go-go-Related Gene (hERG) channel small molecule antagonists: fluorescence cell-based qHTS assay (AID 1671200). Note: nearly all actives have a fitted effect of over 50% in size. Note: potency is the fitted concentration of half-maximal effect. An outline of the steps:
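First, 1000 cells per well are seeded and cultured overnight at 37 C. Next, FluxOR II dye is loaded for 1 h at room temperature, protected from light. After 10 more minutes, stimulus is added and fluorescence is read.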

Assay [13] concerns the target Cytochrome P450 3A4 (Homo sapiens) (UniProt P08684). The experiment in a line: Cytochrome P450 Family 3 Subfamily A Member 4 (CYP3A4) small molecule antagonists: luciferase reporter qHTS assay (AID 1671201). Note: nearly all actives have a fitted effect of over 50% in size. Note: potency is the fitted concentration of half-maximal effect. In outline:
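Enzyme and proluciferin substrate are mixed with test chemicals for 10 min, then NADPH regeneration system drives turnover for 1 h at room temperature. A detection reagent halts the reaction; luminescence after 20 min gives relative activity.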

Assay [14] addresses Acetylcholinesterase (Homo sapiens) (UniProt P22303). The experiment in a line: Acetylcholinesterase (AChE) small molecule antagonists: fluorescence cell-based qHTS assay (AID 1347398; calls by dose curve; note: nearly all actives have a fitted effect of over 50% in size; note: potency is the fitted concentration of half-maximal effect). The following applies: Potency: AChE activity. An outline of the steps: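 Homogeneous quantitative HTS format. SH-SY5Y cells seeded at 2,000 per well settle overnight at 37 C. Compound pretreatment runs 30 min (37 C, 5% CO2); substrate/probe mix then reacts 40 min at RT before reading 490/520 nm.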

Where “and” joins values, the source holds several entries; their conditions need not be identical. Equal values may be shown once. A number with no mark means an inactive call. Inconclusive results are not listed. Calls of active or inactive are those of the source. Unless noted, calls come from the whole dose curve; as a rule, active = well fitted curve in the direction sought with a large enough effect in the repeat runs; inconclusive = weak or mixed curves; inactive = no such curve, though single readings can be large; an effect the other way counts as inactive or inconclusive.

Acetylcholinesterase (Homo sapiens), sequence (P22303 whole entry, looked up): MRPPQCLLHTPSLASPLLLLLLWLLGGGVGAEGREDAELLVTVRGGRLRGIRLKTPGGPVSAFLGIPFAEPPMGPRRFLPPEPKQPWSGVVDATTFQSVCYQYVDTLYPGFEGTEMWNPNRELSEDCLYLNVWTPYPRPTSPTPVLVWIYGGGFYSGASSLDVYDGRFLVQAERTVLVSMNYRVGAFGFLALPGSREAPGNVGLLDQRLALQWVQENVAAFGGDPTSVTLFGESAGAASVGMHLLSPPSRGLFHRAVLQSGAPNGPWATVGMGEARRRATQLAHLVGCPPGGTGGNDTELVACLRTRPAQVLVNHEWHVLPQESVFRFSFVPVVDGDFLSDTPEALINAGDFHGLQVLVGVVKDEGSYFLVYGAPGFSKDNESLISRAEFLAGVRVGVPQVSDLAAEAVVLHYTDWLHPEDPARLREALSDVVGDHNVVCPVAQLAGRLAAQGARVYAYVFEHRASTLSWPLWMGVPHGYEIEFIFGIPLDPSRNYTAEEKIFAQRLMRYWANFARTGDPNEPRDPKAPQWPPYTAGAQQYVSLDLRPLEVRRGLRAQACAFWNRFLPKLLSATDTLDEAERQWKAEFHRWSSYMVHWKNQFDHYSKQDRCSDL
Cytochrome P450 2C19 (Homo sapiens), sequence (P33261 whole entry, looked up): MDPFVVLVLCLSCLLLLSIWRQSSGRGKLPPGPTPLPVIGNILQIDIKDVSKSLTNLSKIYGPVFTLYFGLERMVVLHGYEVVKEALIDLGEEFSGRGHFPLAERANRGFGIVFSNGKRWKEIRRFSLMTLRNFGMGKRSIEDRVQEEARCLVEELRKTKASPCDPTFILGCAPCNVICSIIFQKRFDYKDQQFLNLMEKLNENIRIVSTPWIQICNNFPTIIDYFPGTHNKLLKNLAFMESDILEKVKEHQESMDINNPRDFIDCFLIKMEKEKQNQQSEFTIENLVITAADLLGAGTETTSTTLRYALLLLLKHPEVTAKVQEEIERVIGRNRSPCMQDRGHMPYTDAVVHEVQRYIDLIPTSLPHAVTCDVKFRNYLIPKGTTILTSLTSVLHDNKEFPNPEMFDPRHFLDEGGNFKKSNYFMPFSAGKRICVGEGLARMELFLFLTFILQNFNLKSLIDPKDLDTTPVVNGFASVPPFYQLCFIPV
Cytochrome P450 1A2 (Homo sapiens), sequence (P05177 whole entry, looked up): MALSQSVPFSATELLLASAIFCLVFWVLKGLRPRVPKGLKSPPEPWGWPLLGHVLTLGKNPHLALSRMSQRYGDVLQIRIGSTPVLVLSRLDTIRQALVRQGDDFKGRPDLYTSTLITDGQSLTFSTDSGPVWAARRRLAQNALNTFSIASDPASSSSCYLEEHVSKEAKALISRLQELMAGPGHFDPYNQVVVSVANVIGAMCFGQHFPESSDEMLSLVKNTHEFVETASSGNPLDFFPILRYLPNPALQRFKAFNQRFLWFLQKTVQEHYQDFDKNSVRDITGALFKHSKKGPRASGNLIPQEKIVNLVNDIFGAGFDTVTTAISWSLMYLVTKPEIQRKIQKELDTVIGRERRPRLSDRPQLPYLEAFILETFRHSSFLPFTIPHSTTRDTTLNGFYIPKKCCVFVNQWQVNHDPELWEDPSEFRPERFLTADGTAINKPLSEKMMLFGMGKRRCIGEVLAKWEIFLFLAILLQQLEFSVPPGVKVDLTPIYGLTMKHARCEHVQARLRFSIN
Cytochrome P450 3A4 (Homo sapiens), sequence (P08684 whole entry, looked up): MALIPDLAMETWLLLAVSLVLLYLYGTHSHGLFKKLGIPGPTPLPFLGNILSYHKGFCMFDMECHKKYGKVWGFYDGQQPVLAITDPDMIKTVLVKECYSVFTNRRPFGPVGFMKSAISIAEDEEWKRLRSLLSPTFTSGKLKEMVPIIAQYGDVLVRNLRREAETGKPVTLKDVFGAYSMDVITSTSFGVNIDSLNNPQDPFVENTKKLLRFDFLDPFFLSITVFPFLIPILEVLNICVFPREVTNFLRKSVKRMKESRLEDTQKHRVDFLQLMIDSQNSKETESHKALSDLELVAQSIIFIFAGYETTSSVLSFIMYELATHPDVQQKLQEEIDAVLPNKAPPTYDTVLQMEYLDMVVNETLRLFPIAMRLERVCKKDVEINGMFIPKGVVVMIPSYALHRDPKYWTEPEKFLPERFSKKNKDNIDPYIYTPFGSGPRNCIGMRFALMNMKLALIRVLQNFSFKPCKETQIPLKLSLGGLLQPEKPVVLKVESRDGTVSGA
Voltage-gated inwardly rectifying potassium channel KCNH2 (Homo sapiens), sequence (Q12809 whole entry, looked up): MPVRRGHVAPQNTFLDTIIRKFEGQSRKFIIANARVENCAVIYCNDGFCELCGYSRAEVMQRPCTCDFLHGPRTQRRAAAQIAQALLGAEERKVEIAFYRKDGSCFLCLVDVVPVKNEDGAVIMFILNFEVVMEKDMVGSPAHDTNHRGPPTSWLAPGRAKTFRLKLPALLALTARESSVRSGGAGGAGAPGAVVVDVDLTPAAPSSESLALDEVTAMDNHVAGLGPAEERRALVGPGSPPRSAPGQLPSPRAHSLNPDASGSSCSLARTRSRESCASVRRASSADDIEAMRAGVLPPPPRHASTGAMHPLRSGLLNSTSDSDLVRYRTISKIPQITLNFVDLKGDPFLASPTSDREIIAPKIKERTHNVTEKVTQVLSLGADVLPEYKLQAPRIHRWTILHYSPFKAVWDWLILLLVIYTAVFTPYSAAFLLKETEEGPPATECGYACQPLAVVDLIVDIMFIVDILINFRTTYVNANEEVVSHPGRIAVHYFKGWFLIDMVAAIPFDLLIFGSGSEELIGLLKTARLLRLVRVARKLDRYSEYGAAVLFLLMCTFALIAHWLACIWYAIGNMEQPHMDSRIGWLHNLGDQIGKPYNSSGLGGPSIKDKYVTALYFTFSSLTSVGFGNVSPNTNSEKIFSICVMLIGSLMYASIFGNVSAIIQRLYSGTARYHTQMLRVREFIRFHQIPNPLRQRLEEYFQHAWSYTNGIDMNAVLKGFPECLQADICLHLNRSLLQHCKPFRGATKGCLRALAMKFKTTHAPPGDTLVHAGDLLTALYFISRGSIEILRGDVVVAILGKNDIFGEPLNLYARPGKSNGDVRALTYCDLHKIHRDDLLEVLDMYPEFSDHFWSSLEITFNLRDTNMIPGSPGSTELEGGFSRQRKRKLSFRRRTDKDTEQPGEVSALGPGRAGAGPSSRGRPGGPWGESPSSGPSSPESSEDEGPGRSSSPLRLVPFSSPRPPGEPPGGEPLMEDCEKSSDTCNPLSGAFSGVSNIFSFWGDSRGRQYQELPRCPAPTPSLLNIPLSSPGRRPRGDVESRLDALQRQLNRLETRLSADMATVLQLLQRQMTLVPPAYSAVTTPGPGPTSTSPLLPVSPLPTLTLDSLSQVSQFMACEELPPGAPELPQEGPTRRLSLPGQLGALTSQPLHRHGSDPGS
Cytochrome P450 2D6 (Homo sapiens), sequence (P10635 whole entry, looked up): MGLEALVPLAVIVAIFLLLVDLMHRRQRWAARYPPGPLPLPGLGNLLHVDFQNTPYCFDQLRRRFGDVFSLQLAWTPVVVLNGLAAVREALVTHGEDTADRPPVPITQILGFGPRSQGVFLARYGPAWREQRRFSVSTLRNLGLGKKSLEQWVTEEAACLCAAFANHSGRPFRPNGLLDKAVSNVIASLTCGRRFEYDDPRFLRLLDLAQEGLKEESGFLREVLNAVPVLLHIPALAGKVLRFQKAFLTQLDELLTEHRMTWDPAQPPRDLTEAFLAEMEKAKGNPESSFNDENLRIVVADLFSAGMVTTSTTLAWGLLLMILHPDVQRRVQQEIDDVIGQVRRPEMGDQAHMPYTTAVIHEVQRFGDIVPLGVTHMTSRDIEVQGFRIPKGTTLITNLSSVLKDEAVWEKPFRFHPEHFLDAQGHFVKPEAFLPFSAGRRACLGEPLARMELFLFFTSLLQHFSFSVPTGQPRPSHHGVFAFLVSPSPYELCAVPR

Consider `C=CC(=O)N(C)C`, for which the Potency result in [1], in [2], in [3], in [4], in [5] and in assay [6] was “inactive” throughout. In addition, the Potency result in assay [7], in assay [8], in assay [9], in assay [10], in assay [11] and in assay [12] was “inactive” throughout. For the same compound, the Potency result in assay [13] was “inactive”.
Turning to `ClC(Cl)=C(c1ccc(Cl)cc1)c1ccc(Cl)cc1`, the Potency entry in assay [1], in [2], in assay [3], in [5], in assay [6] and in [14] was “inactive” each time. The Potency result in assay [8] and in [13] was “inactive” each time. The Potency was 62.6 µM (active) and 48.6 µM (active) in assay [4]; 409 nM (active) and 710 nM (active) in assay [9]; 14.5 µM (active) and 12.6 µM (active) in assay [10]; 5.78 µM (active) and 5.64 µM (active) in assay [11]; 39.9 µM (active) and 49 µM (active) in assay [12].
Take `Cc1cc(C(C)(C)c2cc(C)c(O)c(C)c2)cc(C)c1O`: the Potency in assay [1] is 59.1 µM (active); in [3], 52.7 µM (active); in assay [4], 33.2 µM (active); in assay [9], 1.22 µM (active); in assay [10], 3.07 µM (active); in assay [11], 38.6 µM (active). Moreover, the Potency in assay [13] is 2.73 µM (active). Moreover, the Potency result in [2], in assay [5], in [6], in assay [14], in assay [7] and in assay [12] was “inactive” in each case.
Consider `CCOP(=S)(OCC)SCCS(=O)(=O)CC`, for which the Potency result in assay [1], in [2], in assay [3], in assay [4] and in [12] was “inactive” in each case. For the same compound, the Potency in assay [5] is 35.6 µM (active); in [6], 71 µM (active); in [14], 35.6 µM (active); in [8], 2.24 µM (active); in assay [9], 0.1 µM (active); in assay [10], 0.894 µM (active). The Potency in assay [11] is 35.6 µM (active); in assay [13] it was 1.59 µM (active).
Turning to `CCCCCCCCCCCCBr`, the Potency entry in [1], in assay [2], in [3], in assay [4], in assay [5] and in [6] was “inactive” in each case. Besides, the Potency result in assay [14], in assay [7], in assay [8], in assay [9], in [10] and in [13] was “inactive” each time.
On to `CC(=O)OC1(c2ccccc2)CCN(CCc2ccccc2)CC1`, for which the Potency entry in [1], in assay [2], in assay [3], in assay [5], in assay [6] and in [7] was “inactive” in each case. Besides, the Potency result in assay [11] and in assay [13] was “inactive” throughout. Also, the Potency is 11.1 µM (active) in assay [4], 0.727 µM (active) in assay [8], 40.9 µM (active) in assay [9] and 25.1 µM (active) in assay [12].
As for `CN(CCCC(O)c1cccnc1)N=O` (stereo unspecified), the Potency result in assay [1], in assay [2], in assay [3], in assay [4], in assay [5] and in [6] was “inactive” each time. For the same compound, the Potency result in assay [7], in assay [8], in [9], in assay [10], in assay [11] and in assay [12] was “inactive” throughout.
In the case of `Cn1[nH]nnc1=S`, the Potency result in assay [1], in [2], in assay [3], in assay [4], in assay [5] and in assay [6] was “inactive” each time. The Potency entry in assay [14], in assay [7], in assay [8], in assay [12] and in assay [13] was “inactive” each time. Further, the values for the Potency in assay [9] and in [10] were 56.4 µM (active) and 71 µM (active), respectively.
